# From PubChem BioAssay (NCI)
# This is part of a sample that, as a whole, favours compounds with a hit. Of some 83,000 tested, about 20% had one in any assay.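 Method: cells in 96-well plates; compound added at one concentration; 48 h incubation; percent growth measured; values under 10 scored active.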 Values without a mark were called inactive. Active and inactive are the calls of the source.
# Columns and labels:
# Test in all cases: NCI-60 one-dose screen, 48 h (100 = growth as untreated, 0 = no growth, -100 = all killed)
# Settings in all cases: 10 µM unless noted
# [1] = system: NCI-H23 lung
# [2] = system: NCI-H226 lung
# [3] = system: NCI-H322M lung
# [4] = system: HOP-62 NSCLC
# [5] = system: NCI-H460 lung
# [6] = system: HOP-92 NSCLC
# [7] = system: NCI-H522 lung
# [8] = system: A549/ATCC NSCLC
# [9] = system: 786-0 renal
# [10] = system: COLO 205 colon
# [11] = system: DU-145 prostate
# [12] = system: K-562 leukemia
# [13] = system: MALME-3M melanoma
# [14] = system: MDA-MB-231 breast
# [15] = system: RXF 393 renal
# [16] = system: SF-268 CNS
# [17] = system: SF-295 CNS
# [18] = system: SF-539 CNS
# [19] = system: UACC-257 melanoma
# [20] = system: M14 melanoma
Compound,growth [1],growth [2],growth [3],growth [4],growth [5],growth [6],growth [7],growth [8],growth [9],growth [10],growth [11],growth [12],growth [13],growth [14],growth [15],growth [16],growth [17],growth [18],growth [19],growth [20]
CCOc1ccccc1NC(=O)N/C(N)=N/c1nc2ccccc2s1,12.6%,33.9%,35.9%,33.6%,6.47% (active),-13.4% (active),-39.8% (active),13.6%,12.9%,-78.1% (active),-4% (active),10.1%,42%,0.962% (active),48.7%,27.3%,3.78% (active),-27.7% (active),52.2%,13.4%
COc1ccc2[nH]c(O)c(N=Nc3nc(-c4ccc(Br)cc4)cs3)c2c1,-6.52% (active),-36.4% (active),28.2%,-10.1% (active),-35.4% (active),-34.4% (active),19.1%,-41.3% (active),-81.3% (active),-13.2% (active),16%,17.9%,-36.3% (active),35.7%,-64.2% (active),30.5%,9.66% (active),-68.4% (active),30.3%,14.4%
CCN(C(=O)CN1C(=O)/C(=C/c2ccco2)SC1=S)C1CCS(=O)(=O)C1 (stereo not given),99.9%,99.1%,99.8%,123%,101%,103%,47.5%,102%,101%,120%,101%,89.9%,104%,108%,109%,95.4%,105%,98%,98.2%,97.3%
COc1ccc(C(=O)C[n+]2cccc3c4ccccc4ccc32)cc1,28.4%,59.1%,68.8%,44.2%,19.4%,12.5%,28.8%,38.2%,66.9%,26.5%,56.3%,16.4%,34.3%,40.4%,55.8%,38%,29.8%,53.1%,15.4%,38.5%
CN(C)c1nc(NCCNS(=O)(=O)c2ccc(C(=O)/C=C/c3ccc(Cl)cc3)cc2)nc(N2CCOCC2)n1,9.4% (active),74.9%,81.2%,74.8%,50.7%,67.9%,25%,12%,-41.6% (active),21.1%,6.95% (active),-6.36% (active),89.2%,15.7%,-59.3% (active),57.8%,55.5%,-67.5% (active),71.5%,-20.2% (active)
Cc1[nH]nc2ccc3nc(-c4cn[nH]c4C(F)(F)F)c4c(c3c12)CCCC4,-8.3% (active),-5.98% (active),2.15% (active),5.21% (active),1.29% (active),-18.3% (active),-54% (active),-2.97% (active),-21.2% (active),-18.6% (active),5.72% (active),14.9%,-24% (active),-14.8% (active),-79.6% (active),18%,-12.9% (active),-67.2% (active),17.8%,3.29% (active)
COc1cc(/C=C/C(=O)c2cnn(-c3cc(=O)[nH]c4ccc(Br)cc34)c2C)cc(OC)c1OC,-63.4% (active),-28% (active),4.7% (active),-9.41% (active),-60.4% (active),25.7%,-89.1% (active),8.86% (active),-73% (active),-80.7% (active),-83.4% (active),-0.439% (active),-42.4% (active),-34.3% (active),-76.2% (active),-16.4% (active),-61.8% (active),-78.8% (active),-30.3% (active),-49.8% (active)
COc1ccc(-c2cc(-c3cc(OC)c(OC)c(OC)c3)[nH]c(=O)c2C#N)cc1,86%,23.4%,5.73% (active),12.9%,52.4%,-33.5% (active),50.6%,59.3%,-65.4% (active),130%,93%,79.1%,29.7%,1.65% (active),14.6%,54.3%,59.1%,-18.3% (active),96.4%,96.7%
O=C(NNC(=O)c1ccc(OCc2nc3ccc(Cl)cc3[nH]2)cc1)Nc1ccc(Cl)c(Cl)c1,47%,93%,47.6%,65.4%,27.5%,62.1%,60.4%,60.2%,80.8%,105%,73%,29.6%,6.73% (active),44.1%,69.4%,85.6%,101%,43.3%,95.6%,56.4%
CN(C)c1nc(NCCNS(=O)(=O)c2ccc(C3=Nc4c(N)nc(N)nc4NC(c4ccc(Cl)cc4)C3)cc2)nc(N2CCOCC2)n1 (stereo not given),69.2%,58.6%,69.3%,57.1%,59.1%,-10.8% (active),65.3%,63.4%,40.7%,66.5%,67.1%,15.7%,62.4%,12%,2.28% (active),53.4%,38.5%,43%,75.7%,45.5%
N#C/C(=C/c1ccc(Cl)cc1)c1nnc(NC(=O)c2ccc(-n3c(=O)[nH]c4ccccc4c3=O)cc2)s1,28.6%,2.1% (active),59.5%,26.6%,10.1%,39.3%,46.4%,69.8%,48.1%,68.1%,85.1%,99%,68.2%,-5.08% (active),20.1%,73.2%,96.3%,24.1%,102%,78.8%
CC(=O)C[n+]1cccc2c3ccccc3ccc21,85.4%,97%,89.7%,109%,82.4%,85.2%,82.7%,56.9%,94.8%,70.5%,105%,69%,63.5%,85.7%,46.3%,66.5%,93.9%,89.6%,48.8%,98.7%
CC[C@]12C=CCN3CC[C@]4(C(=C(C(=O)OC)C1)Nc1cc(OC)c([C@@H]5[C@H]6O[C@H]6[C@@]6(CC)CC(C(=O)OC)=C7Nc8cc(OC)ccc8[C@@]78CCN5[C@@H]68)cc14)[C@@H]32,41.8%,72.3%,86.2%,74.1%,29.9%,62.1%,64.8%,70.1%,44.6%,57.7%,70.2%,13.7%,44.4%,52.6%,48.1%,57.3%,53.8%,61.4%,75.2%,60.2%
CC(C)(C)OC(=O)N1CCC2(CC1)Oc1ccccc1[C@H]1CC(c3ccc(Br)cc3)=NN12,80.9%,79%,86.6%,77%,66.6%,67.5%,74.4%,67.4%,76.8%,101%,93.1%,36.1%,90%,63%,86.2%,55.9%,52.5%,88.8%,99.3%,87.3%
C=CCSc1nnc(-c2ccc(-c3nc4ccccc4[nH]3)cc2)o1,89.9%,95.5%,97.7%,84.2%,87.1%,79.1%,70.4%,73.5%,77.6%,82.6%,77.1%,46%,77.4%,92.2%,71.3%,87.4%,76.2%,82.2%,88.2%,73.5%
